Test results as given in PubChem BioAssay (NCATS).
Records with an inconclusive call do not appear. A number with no mark means an inactive call. Activity calls are given as the source filed them. The call rests on the fitted dose curve; in most records, active means well fitted activation curve with a large enough effect in the main read-out, with a control signal flat (not every such curve was filed as active); inconclusive means small, poorly fitted or top-dose-only effect, or effect the other way, or a change in a side signal; inactive means flat fitted curve, though single readings scatter.

Target: 3',5'-cyclic-AMP phosphodiesterase 4B (Homo sapiens) (UniProt Q07343)
Experiment: qHTS Assay for Inhibitors of PDE-IV (AID 607); on activation (PDE inhibition): % of control where 0% means no effect
Conditions: HEK293 ACTOne CNG channel cells, membrane potential fluorescence; series mostly up to 22.9 µM; activation (PDE inhibition): at the top concentration
From the text: NIH Chemical Genomics Center [NCGC]
NIH Molecular Libraries Screening Centers Network [MLSCN]
The cyclic nucleotide phosphodiesterases (PDEs) are proteins that catalyze hydrolysis of 3', 5'-cyclic nucleotides, such as cyclic adenosine monophosphate (cAMP) and cyclic guanosine monophosphate (cGMP), to their corresponding 5'-nucleotide monophosphates. These enzymes play an important role in controlling cellular concentrations of cyclic nucleotides and have a central role in a variety of intracellular signaling events. cAMP PDEs are emerging as a promising class of drug targets in asthma and cardiovascular disease therapeutic areas.
There are no commercially available cell-based screening assays for PDE inhibitors: currently biochemical assays are done using pure substrates (cAMP or cGMP) and purified recombinant PDE enzymes. As with other biochemical screens on intracellular targets, false positives and false negatives may result from issues involving cell membrane permeability, cellular metabolism, and the like.
Here we report the development of a cell-based screening assay for cAMP phosphodiesterase (PDE) inhibitors. The assay is based on the BD ACTOne# technology (BD Biosciences) which utilizes a modified cyclic nucleotide-gated channel (CNG) to monitor intracellular cAMP changes in live cells. The CNG channel is localized on the plasma membrane, and opens when the intracellular cAMP level increases, resulting in ion flux and cell membrane depolarization. The influx of cations through the CNG channel can be quantified using membrane potential (MP) dyes. We modified the BD ACTOne technology to allow the detection of PDE inhibitors, and performed an inhibitor screen for PDE-IV, which is expressed endogenously in HEK293 cells. We optimized this assay in homogeneous 1536-well plate assay format for high throughput screening.
NCGC Assay Protocol Summary:
The medium contained 10% FBS (Invitrogen), 2 mM L-glutamine, and 250 ug/ml G418 (Cellgro) and 1 ug/ml puromycin (Clontech). ACTOneTM parental cells (BD Biosciences) were maintained in the same medium without puromycin.
The activity of the CNG channel was measured by BD ACTOneTM membrane potential dye kit (BD Biosciences). Forskolin, a positive control for cAMP activation and RO 20-1724, a PDE inhibitor, were both purchased from Sigma and solublized in DMSO.
Sequence,Parameter,Value,Description
1,Reagent,3 uL,1000 cells/well 1536 TC treated Black plate
3,Compound,0.5 uL,Kalypsys dispense RO 20-1724 100 uM final [A]
4,Reagent,3 uL,BD membrane potential dye
6,Compound,23 nL,Final concentration was 0.7nM to 22.9uM
8,Detector,EX 535 / EM 590 [B],Envision
Footnotes: [A] The stock 2 mM RO 20-1724 PDE inhibitor was made in 10 % DMSO. Parental cell line received 10 uM forskolin + 100 uM RO. [B] Envsion settings: Bottom Excitation 535/20 nm top emission 590/20, gain of 150 and 5 flashes per well.
Keywords: PDE, PDE-IV, cytotoxicity, flourescence, MLSMR, MLSCN, NIH Roadmap, qHTS, NCGC
Potency means the concentration at half of the fitted maximal effect.

Sequence of 3',5'-cyclic-AMP phosphodiesterase 4B (Homo sapiens) (Q07343 whole entry, looked up): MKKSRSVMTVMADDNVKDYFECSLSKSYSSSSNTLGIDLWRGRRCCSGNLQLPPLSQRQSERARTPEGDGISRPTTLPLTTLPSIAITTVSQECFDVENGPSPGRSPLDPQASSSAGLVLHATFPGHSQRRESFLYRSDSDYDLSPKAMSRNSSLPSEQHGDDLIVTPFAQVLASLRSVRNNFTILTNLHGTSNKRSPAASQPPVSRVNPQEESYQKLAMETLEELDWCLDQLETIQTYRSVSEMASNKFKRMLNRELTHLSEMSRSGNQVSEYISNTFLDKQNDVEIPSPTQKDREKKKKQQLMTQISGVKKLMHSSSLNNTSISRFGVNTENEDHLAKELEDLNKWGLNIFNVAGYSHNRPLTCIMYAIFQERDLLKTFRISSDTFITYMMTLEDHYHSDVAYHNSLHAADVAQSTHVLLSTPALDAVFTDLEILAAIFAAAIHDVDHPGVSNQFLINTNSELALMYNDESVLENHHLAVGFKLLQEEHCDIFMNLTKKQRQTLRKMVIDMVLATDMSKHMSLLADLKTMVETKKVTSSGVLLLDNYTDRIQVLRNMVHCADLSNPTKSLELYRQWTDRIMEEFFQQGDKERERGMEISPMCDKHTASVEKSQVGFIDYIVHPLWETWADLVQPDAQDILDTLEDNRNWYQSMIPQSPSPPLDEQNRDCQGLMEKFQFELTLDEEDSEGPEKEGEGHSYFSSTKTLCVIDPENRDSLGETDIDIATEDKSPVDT

| Compound | activation (PDE inhibition) | Potency |
| --- | --- | --- |
| Cl.Cl.Cl.Cl.Cl.Cl.N.N.N.N.NNNNN.NNNNN.O.O.[Ru].[Ru].[Ru] | -0.0918% | – |
| CC(C)n1cnc2c(C(=O)N[C@H]3CN4CCC3CC4)cc(Cl)cc21 | 17% | – |
| CN(C(=O)Cc1ccc(Cl)c(Cl)c1)[C@@H](CN1CCCC1)c1cccc(OCC(=O)O)c1 | -2.27% | – |
| Cc1o[nH]c(=O)c1C[C@@H](N)C(=O)O | -19% | – |
| N[C@H](Cc1o[nH]c(=O)c1Cl)C(=O)O | -3.61% | – |
| CN1CCN(C(=O)O[C@@H]2c3nccnc3C(=O)N2c2ccc(Cl)cn2)CC1 | – | inactive |
| c1ccc(C[C@@H](c2ccccc2)N2CCCCC2)cc1 | – | 4.77 µM (active) |
| C[C@H](N)Cc1c[nH]c2ccc(OCc3cccs3)cc12 | 8.42% | – |
| NC[C@@H](CC(=O)O)c1ccc(Cl)cc1 | – | inactive |
| COC(=O)/C=C\C(=O)N[C@@H]1CC[C@@]2(O)[C@H]3Cc4ccc(O)c5c4[C@@]2(CCN3CC2CC2)[C@@H]1O5 | 0.774% | – |
| COC(=O)CN1CN(c2ccccc2)C2(CCN(Cc3ccc4ccccc4c3)CC2)C1=O | 13.9% | – |
| COc1ccc(CNC(=O)/C=C\c2ccc3[nH]cc(CCN(C)C)c3c2)cc1 | 3.8% | – |
| c1cncc([C@@H]2CCCCN2)c1 | – | inactive |
| COC(=O)c1cc2c(cn1)[nH]c1ccccc12 | 10.9% | – |
| N[C@H](CP(=O)(O)O)C(=O)O | -1.05% | – |
| Oc1ccc2c3c1O[C@H]1c4[nH]c5ccccc5c4C[C@]4(O)[C@H](C2)N(CC2CC2)CC[C@@]314 | 8.24% | – |
| C=CCN1CC[C@@]23c4c5ccc(O)c4O[C@H]2/C(=N\N=C2/CC[C@@]4(O)[C@H]6Cc7ccc(O)c8c7[C@@]4(CCN6CC=C)[C@@H]2O8)CC[C@]3(O)[C@@H]1C5 | – | inactive |
| C=C(C)[C@H]1CN[C@H](C(=O)O)[C@@H]1CC(=O)O | -1.07% | – |
| CP(=O)(O)CCCN | -5.53% | – |
| CC(C)(C)c1o[nH]c(=O)c1C[C@H](N)C(=O)O | – | inactive |

| Compound | activation (PDE inhibition) | Potency |
| --- | --- | --- |
| C[C@H](N)Cc1c[nH]c2ccc(O)cc12 | -3.3% | – |
| NC(N)=Nc1ccc2[nH]c3c(c2c1)C[C@]1(O)[C@@H]2Cc4ccc(O)c5c4[C@]1(CCN2CC1CC1)[C@@H]3O5 | -0.08% | – |
| CN1C(=O)COc2c(C(=O)N[C@@H]3CN4CCC3CC4)cc(Cl)cc21 | -31.9% | – |
| CC1=C(O)C(=O)[C@H]2O[C@@H]2C1=O | -20.9% | – |
| C=CCN1C[C@H](C)N([C@H](c2ccc(C(=O)N(CC)CC)cc2)c2cccc(O)c2)C[C@H]1C | -18.5% | – |
| Ic1cncc(OC[C@@H]2CCN2)c1 | 18.7% | – |
| COc1ccc2[nH]cc(CCN(C)C)c2c1 | 1.88% | – |
| N[C@@H](CCCCP(=O)(O)O)C(=O)O | 7.41% | – |
| Cc1nc(N)sc1CCN | -20.2% | – |
| C[C@]12N[C@@H](Cc3ccccc31)c1ccccc12 | – | inactive |
| Clc1ccc([C@@H]2C[C@H]3CC[C@@H]2N3)cn1 | 5.2% | – |
| CCN(CC)CCO[C@H]1CC[C@@]2(C)C(=CC[C@@H]3[C@H]2CC[C@]2(C)C(=O)CC[C@H]32)C1 | -14.2% | – |
| N[C@@]1(C(=O)O)CC[C@H](C(=O)O)C1 | – | inactive |
| Cc1o[nH]c(=O)c1C[C@H](N)C(=O)O | – | inactive |
| COc1ccc2c3c([nH]c2c1)C(C)=NCC3 | 14.9% | – |
| Oc1ccc2c3c1O[C@H]1c4c(c5ccccc5n4Cc4ccccc4)C[C@]4(O)[C@H](C2)N(CC2CC2)CC[C@@]314 | -11.1% | – |
| CCCN1C[C@H](C)N([C@H](c2ccc(C(=O)N(CC)CC)cc2)c2cccc(OC)c2)C[C@H]1C | 7.62% | – |
| S=C=Nc1cccc(C2(N3CCCCC3)CCCCC2)c1 | – | inactive |
| O=C1CC[C@@]2(O)[C@H]3Cc4ccc(O)c5c4[C@@]2(CCN3CC2CC2)[C@@H]1O5 | -1.49% | – |
| C=C1[C@@H](O)C2C=CC[C@H](C)C(=O)[C@@](C)(O)C=C[C@@H](OC(C)=O)[C@@]23C(=O)N[C@H](Cc2ccccc2)[C@@H]3[C@@H]1C (stereo not given in full) | -3.05% | – |
